Screening results from PubChem BioAssay.
In the library only some 3.6% were active in any assay of this set; here they are far more common.
AmpC inh detg: qHTS Inhibitors of AmpC Beta-Lactamase (assay with detergent); P00811; AmpC hydrolysis of nitrocefin, absorbance 480 nm, 0.01% Triton; Potency, µM (top dose mostly 114 µM), without a hit: at the highest dose activity change, negative = inhibition, usual class: inhibitors; 0.041% of 370,000 active; AID 485294, 2010;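 further: 0% = no-compound wells and -100% = no-enzyme wells; nearly all actives have a fitted effect of over 25% in size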
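AmpC (5.3 nM in the dispensed reagent) in 20 mM phosphate pH 7.0 with 0.01% (detergent screen) or 0.0001% Triton X-100 was preincubated with compounds for 15 min at room temperature. Nitrocefin was then added from an 800 uM solution, and hydrolysis was followed at 480 nm.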
AmpC inh no detg: qHTS Inhibitors of AmpC Beta-Lactamase (assay without detergent) | Potency, µM (doses to about 57.1 µM), without a hit: at the highest dose activity change, negative = inhibition, actives largely listed as inhibitors | AmpC nitrocefin hydrolysis, absorbance 480 nm, 0.0001% Triton | P00811 | 0.52% of 330,000 active;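 further: plate controls were no compound for no effect and no enzyme for full effect; nearly all actives have a fitted effect of over 20% in size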
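20 mM phosphate pH 7.0 + 0.01% (detergent screen) or 0.0001% Triton X-100; 5.3 nM AmpC reagent; cpd preinc 15 min RT; nitrocefin (800 uM stock) to start; A480 q20 s × 4 min; Activity was normalised to no-enzyme and no-compound control wells.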
Sm TGR block: qHTS Assay for the Inhibitors of Schistosoma Mansoni Peroxiredoxins | purified TGR, DTNB reduction, TNB absorbance 405 nm | AID 485364, 2010 | 3% of 360,000 active | Potency, µM (doses to about 114 µM), without a hit: at the top dose activity change, negative = inhibition, hits mostly inhibitors; further: nearly all actives have a fitted effect of over 60% in size
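First, TGR (20 nM dispensed) and NADPH were mixed with compound. Second, a 15 min room-temperature incubation followed. Third, further NADPH and then DTNB were added to start the reaction. Finally, TNB absorbance was monitored kinetically.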
FBPA Giardia inh: qHTS Assay for Inhibitors of Fructose-1,6-bisphosphate Aldolase from Giardia Lamblia. Potency, µM (doses to about 59.6 µM), for inactives: at the top dose activity, negative = inhibition, most hits filed as inhibitors. purified Giardia FBPA. 0.71% of 290,000 active; further: nearly all actives have a fitted effect of over 55% in size
Target sequence (A8B2U2 whole entry, looked up): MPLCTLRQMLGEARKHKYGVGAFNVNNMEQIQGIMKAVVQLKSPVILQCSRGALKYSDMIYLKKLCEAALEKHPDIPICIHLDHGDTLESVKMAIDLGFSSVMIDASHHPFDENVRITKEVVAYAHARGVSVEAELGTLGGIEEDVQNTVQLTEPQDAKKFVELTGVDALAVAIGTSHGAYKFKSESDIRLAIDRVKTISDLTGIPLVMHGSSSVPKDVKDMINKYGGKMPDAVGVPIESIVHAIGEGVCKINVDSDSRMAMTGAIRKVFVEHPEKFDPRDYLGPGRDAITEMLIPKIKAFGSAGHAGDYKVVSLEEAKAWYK
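40 nM FBPA preincubated 10 min at RT with compound (up to 57.5 uM final), then substrate plus GAPDH/TPI/NAD/arsenate coupling and diaphorase/resazurin added. Fluorescence read after 20 min at RT, 525/598 nm.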
* hit, by the source's call; ? = inconclusive; . = not tested or not shown. The call rests on the fitted dose curve; in most records, active means well fitted curve in the direction sought with a large enough effect; inconclusive means small, poorly fitted or top-dose-only effect, or another doubt; inactive means no such curve, though single readings can be large; an effect the other way counts as inactive or inconclusive. Unless noted, on the % scale 0 is the no-effect control and ±100 the full control effect; potency means the concentration at half of the fitted maximal effect.

SMILES	AmpC inh detg	AmpC inh no detg	Sm TGR block	FBPA Giardia inh
CCc1ccc(N(CC)C(=O)c2sc3nc4n(c(=O)c3c2C)CCCC4)cc1	11%	.	10µM*	.
CSCC[C@H](NC(=O)[C@H](Cc1ccc(OS(=O)(=O)O)cc1)NC(=O)[C@@H](N)CC(=O)O)C(=O)NCC(=O)N[C@@H](Cc1c[nH]c2ccccc12)C(=O)N[C@@H](CCSC)C(=O)N[C@@H](CC(=O)O)C(=O)N[C@@H](Cc1ccccc1)C(N)=O	.	.	.	-6%
CCOc1cccc(=O)c2c(C)n(Cc3ccco3)c(C)c12	-2%	-31%	40µM*	?
N#CC1=C2SCN(C3CCCCC3)CN2C(=O)CC1c1ccc(Cl)cc1 (configuration not stated)	1%	.	7.9µM*	.
COc1ccc(C2Nc3cccc4cccc(c34)N2)cc1	3%	-18%	.	-21%
COc1ccc2cc(C[C@@H]3CC[C@@H](CNC(N)=O)O3)ccc2c1	.	3%	.	.
COc1ccc(-c2cc(=O)c(C(=O)c3ccc(C)cc3)n[nH]2)cc1	-4%	-14%	-2%	7%
CCOc1ccc(C2/C(=C(\O)c3c(C)[nH]c(C(=O)OC)c3C)C(=O)C(=O)N2CCN(C)C)cc1 (configuration not stated)	-10%	-8%	1%	3%
CC(C)(C)C(=O)Cn1c(=O)n(-c2ccc(Cl)cc2)c(=O)c2c3c(sc21)CCCC3	16%	.	6%	.
CC(C)c1ccc(/C=N/NC(=O)c2c(Cl)cnn2C)cc1	?	-1%	-21%	-6%
CCc1nnc(NS(=O)(=O)c2ccc(NC(=O)c3ccc(S(=O)(=O)N(CC)CC)cc3)cc2)s1	-4%	-35%	1%	-8%
O=C(CN1CCN(Cc2ccccc2)CC1)Nc1nnc(C(F)(F)F)s1	?	7%	-11%	-25%
Cc1ccc(CNC(=O)CCC2CCCN(C(=O)c3ccc4c(c3)OCO4)C2)o1 (configuration not stated)	6%	13%	14µM*	1%
CC(C)(C)C(=O)Nc1ccc2nc(SCC(=O)N3CCc4ccccc43)sc2c1	2%	.	-1%	.
COc1ccc(/C=C/CN2CCN(CC(C)C)C(CCO)C2)cc1 (configuration not stated)	7%	28%	-4%	0%
COc1cc(NC(=S)Nc2cccnc2)cc(OC)c1	5%	-27%	45µM*	-8%
Cc1ccc2c(C(=O)CN3CCC(C(N)=O)CC3)c(C)[nH]c2c1	2%	-9%	35µM*	3%
CCc1cccc2c(C(=O)COC(=O)c3ccccc3)c[nH]c12	?	-31%	-10%	-1%
O=C(c1ccco1)N1CCN(CCCCN2C(=O)c3ccccc3C2=O)CC1	2%	53%	-12%	0%
CCOC(=O)C1=C(C)NC(C)=C(C(=O)OCC)C1c1ccc(C)o1	-14%	22%	?	2%
CC1=C(C(N)=O)C(c2ccc(Br)cc2)n2nc(CCCO)nc2N1 (configuration not stated)	3%	-3%	2%	3%
COc1cc(S(=O)(=O)Nc2ccc(C)cc2)ccc1N=Cc1c(C)c(C#N)c(=O)n(C)c1O	-8%	-14%	5%	-21%
CCN1CCN(Cc2cc(OC)c(OC)cc2[N+](=O)[O-])CC1	-4%	-3%	32µM*	?
CCN(CC)C(=O)Oc1ccc2c(c1)O/C(=C\c1ccco1)C2=O	-5%	-10%	0%	-5%
Cc1ccc(NC(=S)NCCN2CCOCC2)cc1F	1%	-9%	4%	2%
SMILES	AmpC inh detg	AmpC inh no detg	Sm TGR block	FBPA Giardia inh
Nn1cnnc1N/N=C\c1ccc(-c2ccccc2[N+](=O)[O-])o1	-11%	-21%	-18%	1.8µM*
N#Cc1ccc(C(=O)Nc2cccc(NC(=O)c3ccco3)c2)c(F)c1	2%	-23%	.	0%
O=C1C(=O)c2c(C(=O)c3ccccc3)coc2-c2ccccc21	0%	-35%	?	3.2µM*
C=CCOC(=O)C1=C(C)NC(SCC(=O)NC(=O)OCC)=C(C#N)C1c1cccnc1 (configuration not stated)	-4%	-4%	40µM*	9%
C=CCn1c(NCc2cc(Cl)ccc2O)nc2ccccc21	-17%	14µM*	-6%	-2%
Cc1ccc(S(=O)(=O)C2(C(=O)Nc3ccc(Cl)c(C(F)(F)F)c3)CC2)cc1	9%	.	6%	.
Cn1c(O)c(/C=C2\N=c3ccccc3=C2CCNC(=S)NC2CC2)c(=O)n(C)c1=O	-10%	49%	5.6µM*	?
Cc1ccc([C@@H]2[C@@H]3C(=O)N(C)C(=O)[C@@H]3[C@]3(C)C(=O)N(Cc4ccccc4)CC(=O)N23)o1	?	25%	45µM*	-6%
O=c1[nH]c(-c2ccccn2)nc2sc(-c3ccccc3)cc12	-2%	-12%	1%	?
O=C1C(Nc2ccccc2)=CC(c2ccc(Br)cc2)N1c1ccccc1 (configuration not stated)	8%	.	?	.
CC1(C)Cc2c(c(N3CCOCC3)nc3sc4c(NCc5ccccc5)nnnc4c23)CS1	?	-16%	-16%	-10%
Cc1ccc(Cl)cc1NC(=O)c1ccc(Cn2cc(Cl)cn2)cc1	-10%	11µM*	-6%	-5%
COc1cccc(C2CC(c3c(Cl)cccc3Cl)n3nc(N)nc3N2)c1 (configuration not stated)	?	5.6µM*	4%	-1%
C=CCN1C(=O)/C(=C/c2cccs2)C(=O)NC1=S	-5%	-31%	10µM*	-26%
O=C(O)/C=C/C(=O)Nc1ccc(N2CCOCC2)nc1N1CCOCC1	-18%	-15%	2.2µM*	?
CC(=O)c1cccc(S(=O)(=O)N2CCn3cccc3C2C)c1 (configuration not stated)	?	-7%	32µM*	.
Cc1ccc(C)c(-c2nnc(NC(=O)c3ccc([N+](=O)[O-])o3)o2)c1	3%	-20%	35µM*	.
COc1ccccc1NC(=O)NCc1ccc(C)n1C	-9%	11%	40µM*	-19%
Cc1nn(-c2ccc(F)cc2)c2nc(N)c(C#N)c(-c3ccc(O)c(O)c3)c12	2%	14µM*	-13%	-26%
CCOc1cccc(=O)c2c(C)n(Cc3ccccc3)c(C)c12	-2%	-55%	.	-4%
CC(=O)N1CCN(c2ccc(NC(=S)NC(=O)c3ccc(C)c([N+](=O)[O-])c3)cc2)CC1	-1%	99%	11µM*	0%
COc1ccccc1CNC(=O)c1cnc2c(-c3ccccc3)c(C)nn2c1C	-2%	.	7%	.
O=C(CCNS(=O)(=O)c1ccccc1F)OCc1ccccc1Cl	.	-32%	.	.
COc1cc(/C=C(\C#N)C(=O)Nc2ccccn2)ccc1O	-1%	-7%	14µM*	?
